Some test systems named below: DU-145 prostate; K-562 leukemia; MALME-3M melanoma; MDA-MB-231 breast; RXF 393 renal; SF-268 CNS; SF-295 CNS; SF-539 CNS; UACC-257 melanoma; M14 melanoma.
Holding throughout (assay): NCI-60 one-dose screen, 48 h (100 = growth as untreated, 0 = no growth, -100 = all killed)
Common to all, as to conditions: 10 µM unless noted

The panel holds about 83,000 compounds, 20% with a hit somewhere; the sample as a whole holds those more often.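 Growth was measured after 48 h exposure to one concentration of compound in 96-well plates. Values under 10 count as active.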 Values without a mark were called inactive. Calls of active or inactive are those of the source.

For the molecule `COC(=O)c1c2c(c(C)[n+]([O-])c1C)C(=O)C=C(NCc1cccc(Cl)c1)C2=O`, the growth in the experiment with DU-145 prostate is -98.3% (active); in the experiment on K-562 leukemia, -1.12% (active); with MALME-3M melanoma, -96.9% (active); with MDA-MB-231 breast, -27.3% (active); in the experiment on RXF 393 renal, -32.1% (active); in the experiment on SF-268 CNS it was -0.347% (active). Also, the growth in the experiment on SF-295 CNS is -96% (active); in the experiment with SF-539 CNS it was -91.7% (active); with UACC-257 melanoma, -88.5% (active); in the experiment on M14 melanoma it was -79.6% (active).

As to `COc1ccc(-c2nc3sccn3c2/C=C/C(=O)c2cc(OC)c(OC)c(OC)c2)cc1OC`, the growth in the experiment on DU-145 prostate is 6.29% (active); in the experiment on K-562 leukemia it was 13.9%; in the experiment on MALME-3M melanoma, 37.7%; with MDA-MB-231 breast, 31.7%; with RXF 393 renal, -1.12% (active); in the experiment on SF-268 CNS, 28.2%. Moreover, the growth is 5.22% (active) in the experiment with SF-295 CNS, 24.6% in the experiment with SF-539 CNS, 24.5% in the experiment on UACC-257 melanoma and 7.09% (active) with M14 melanoma.

As to `COc1ccc(C(=O)C2=CC(=O)C(=O)C2)cc1OC`, the growth in the experiment with DU-145 prostate was 111%; in the experiment on K-562 leukemia, 116%; with MALME-3M melanoma, 114%; in the experiment on MDA-MB-231 breast it was 124%; in the experiment with RXF 393 renal it was 106%; in the experiment on SF-268 CNS, 103%. For the same molecule, the growth was 100% in the experiment with SF-295 CNS, 95.5% in the experiment with SF-539 CNS, 115% with UACC-257 melanoma and 107% in the experiment with M14 melanoma.

For the molecule `C[C@@H](Oc1cc(-c2cnn(C3CC4(CNC4)C3)c2)cnc1N)c1c(Cl)ccc(F)c1Cl`, the growth with DU-145 prostate is 46.6%; in the experiment with K-562 leukemia, 5.12% (active); in the experiment on MALME-3M melanoma, 48.5%; with MDA-MB-231 breast it was 37.9%; in the experiment with RXF 393 renal, 21.7%; with SF-268 CNS, 39.6%. For the same molecule, the growth was 24.5% in the experiment on SF-295 CNS, 28.9% with SF-539 CNS, 8.56% (active) in the experiment on UACC-257 melanoma and 30.2% in the experiment on M14 melanoma.

As for `O=C1/C(=C/c2ccc([N+](=O)[O-])cc2)Oc2ccc(O)cc21`, the growth is 103% in the experiment on DU-145 prostate; 41.7% with K-562 leukemia; 91.8% in the experiment on MALME-3M melanoma; 89% in the experiment on MDA-MB-231 breast; 92.6% in the experiment with RXF 393 renal; 89.9% in the experiment with SF-268 CNS. In addition, the growth in the experiment on SF-295 CNS was 68.2%; in the experiment on SF-539 CNS, 86.4%; in the experiment on UACC-257 melanoma, 67.3%; in the experiment on M14 melanoma, 97.8%.

Consider `O=C1NC(=S)S/C1=C\c1cccc([N+](=O)[O-])c1`, for which the growth was 111% in the experiment with DU-145 prostate; 68.5% with K-562 leukemia; 153% with MALME-3M melanoma; 93.8% with MDA-MB-231 breast; 153% in the experiment on RXF 393 renal; 89.9% in the experiment with SF-268 CNS. For the same molecule, the growth in the experiment on SF-295 CNS is 91.3%; with SF-539 CNS it was 88.6%; in the experiment on UACC-257 melanoma, 88.8%; in the experiment with M14 melanoma, 97.4%.

Turning to `COc1ccc(S(=O)(=O)ON=C2C=C(C)C(=O)C(C)=C2)cc1`, the growth was 101% in the experiment with DU-145 prostate; 48.7% with K-562 leukemia; 102% with MALME-3M melanoma; 62.5% in the experiment on MDA-MB-231 breast; 81.6% with RXF 393 renal; 92.6% in the experiment with SF-268 CNS. Further, the growth in the experiment on SF-295 CNS was 93%; in the experiment with SF-539 CNS, 94%; with UACC-257 melanoma, 98.6%; in the experiment on M14 melanoma, 99.9%.

Turning to `COc1cc(C(=O)/C=C/c2c(-c3cccs3)nc3sccn23)cc(OC)c1OC`, the growth in the experiment on DU-145 prostate is 3.28% (active); in the experiment on K-562 leukemia, 15.4%; with MALME-3M melanoma, 34.8%; with MDA-MB-231 breast, 7.07% (active); in the experiment on RXF 393 renal, -20.7% (active); with SF-268 CNS, 17.7%. In addition, the growth in the experiment on SF-295 CNS was -35.8% (active); with SF-539 CNS, -27.6% (active); with UACC-257 melanoma, 5.19% (active); in the experiment on M14 melanoma it was 7.73% (active).

Regarding `CCC(C)[C@H]1O[C@]2(CC[C@@H]1C)C[C@@H]1C[C@@H](C/C=C(\C)[C@@H](OC3C[C@H](OC)C(O[C@H]4C[C@H](OC)[C@@H](O)[C@H](C)O4)[C@H](C)O3)[C@@H](C)/C=C/C=C3\CO[C@@H]4[C@H](O)C(C)=C[C@@H](C(=O)O1)[C@]34O)O2` (stereo not given in full), the growth with DU-145 prostate was 22.1%; in the experiment with K-562 leukemia, 14.1%; in the experiment with MALME-3M melanoma, 0.803% (active); with MDA-MB-231 breast it was -15.6% (active); in the experiment on RXF 393 renal it was -23.1% (active); in the experiment with SF-268 CNS, 25.1%. Further, the growth is -36.7% (active) in the experiment on SF-295 CNS, -15.4% (active) in the experiment with SF-539 CNS, 47.3% in the experiment on UACC-257 melanoma and -73.1% (active) in the experiment with M14 melanoma.

As to `CC1(C)CC(=O)C2=C(C1)Nc1cc3c(cc1C2c1ccc(F)cc1)OCO3` (stereo not given), the growth was 117% in the experiment on DU-145 prostate; 87.8% in the experiment on K-562 leukemia; 81.2% with MALME-3M melanoma; 108% in the experiment on MDA-MB-231 breast; 82.3% in the experiment with RXF 393 renal; 92.5% with SF-268 CNS. The growth with SF-295 CNS was 64.3%; in the experiment with SF-539 CNS, 102%; with UACC-257 melanoma, 110%; in the experiment on M14 melanoma it was 115%.

Consider `COc1cc2nc(N3CCC[C@H](NC4=CC(=O)c5ccccc5C4=O)C3)nc(N)c2cc1OC`, for which the growth in the experiment on DU-145 prostate is -54.1% (active); with K-562 leukemia, -48.4% (active); in the experiment with MALME-3M melanoma it was -81.3% (active); in the experiment on MDA-MB-231 breast it was -86.8% (active); in the experiment on RXF 393 renal it was -76.7% (active); with SF-268 CNS it was -52.3% (active). Moreover, the growth with SF-295 CNS was -96.8% (active); in the experiment with SF-539 CNS, -100% (active); with UACC-257 melanoma, 97.7%; in the experiment on M14 melanoma, 96.2%.

With `COc1cccc(-c2ccc3c(c2)C2CCN(Cc4ccccc4)C3C2)c1` (stereo not given), the growth was 95.6% with DU-145 prostate; 22.7% in the experiment with K-562 leukemia; 62.8% with MALME-3M melanoma; 88.8% with MDA-MB-231 breast; 98% with RXF 393 renal; 86.9% with SF-268 CNS. The growth in the experiment with SF-295 CNS was 81.2%; with SF-539 CNS, 85.1%; with UACC-257 melanoma it was 78.7%; in the experiment with M14 melanoma it was 72.2%.

As to `Cc1nn(CC(=O)O)c2c1C(=O)CC(C)(C)C2`, the growth in the experiment with DU-145 prostate was 118%; in the experiment with K-562 leukemia it was 123%; with MALME-3M melanoma it was 118%; in the experiment on MDA-MB-231 breast, 114%; with RXF 393 renal, 117%; in the experiment on SF-268 CNS it was 103%. The growth is 102% in the experiment with SF-295 CNS, 102% in the experiment on SF-539 CNS, 96.9% in the experiment on UACC-257 melanoma and 93.2% in the experiment on M14 melanoma.

As for `CN1CCc2cccc3c2C1Cc1ccc(O)c(O)c1-3` (stereo not given), the growth in the experiment on DU-145 prostate is 96.3%; in the experiment on K-562 leukemia it was 64.3%; in the experiment with MALME-3M melanoma, 83.1%; in the experiment on MDA-MB-231 breast, 65.7%; with RXF 393 renal, 91.1%; with SF-268 CNS, 87.6%. Also, the growth in the experiment with SF-295 CNS was 97.8%; in the experiment on SF-539 CNS, 84.2%; in the experiment with UACC-257 melanoma, 103%; in the experiment with M14 melanoma, 76.1%.

These data come from PubChem BioAssay (NCI).
